Laboratory results reported in PubChem BioAssay (NCATS).
Several values for one entry are separate records, joined by “and”; a condition that tells them apart may be missing. Equal entries are not always repeated. A number with no mark means an inactive call. Activity calls are given as the source filed them. The call rests on the fitted dose curve; in most records, active means well fitted cell-killing curve with a large enough effect; inconclusive means small, poorly fitted or top-dose-only effect, or effect the other way; inactive means flat fitted curve, though single readings scatter.

Test: MultiTox-Fluor Cytotoxicity Assay - LYMP1-003 - Dead Cells (AID 961); further: nearly all actives have a fitted effect of over 70% in size;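 on cytotoxicity (dead cells): 0% = DMSO and 100% = tetraoctylammonium bromide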
Settings: LYMP1-003 lymphoblastoid cells, dead-cell protease fluorescence; series mostly up to 92.2 µM; cytotoxicity (dead cells): at the top concentration
Source text: NIH Chemical Genomics Center [NCGC]
NIH Molecular Libraries Screening Centers Network [MLSCN]
National Institutes of Environmental Health Sciences [NIEHS]
National Toxicology Program [NTP]
We have developed a 1536-well cell-based assay for quantitative high throughput screening (qHTS) against a number of cell lines to determine in vitro cytotoxicity of small molecules. This particular assay uses a human lymphoblastoid cell line (LYMP1-003) purchased from Coriell Institute.
NCGC Assay Protocol Summary:
The MultiTox-Fluor Cytotoxicity Assay (Promega) is a homogeneous method to simultaneously measure the relative number of live and dead cells in culture by detecting changes in cell membrane integrity. There are two fluorogenic peptide substrates in the assay reagent. Viable cells are determined when the cell-permeant substrate (GF-AFC) enters the cell and is cleaved by protease from live cells resulting in liberated fluorophore. This live-cell protease activity restricted to viable cells is proportional to cell number. The dead cells are determined by using fluorogenic cell-impermeant peptide substrate (bis-AAF-R110) which cleaved by dead cell proteases leaking from damaged cell membrane.
Using the MultiTox-Fluor Cytotoxicity Assay, the relative number of dead cells was measured in the lymphoblastoid cell line with complete culture medium following compound treatment for 16 hours. The assay was performed in opaque black Kalypsys 1536-well plates. In the screen, tetraoctylammonium bromide was used as positive control. Library compounds were measured for their ability to cause acute toxicity in the cell line, as reflected by an increase in dead cell protease activity, in a concentration-dependent manner. Data were normalized to the controls for basal activity (DMSO only) and 100% stimulation (15 uM tetraoctylammonium bromide). AC50 values were determined from concentration-response data modeled with the standard Hill equation.
qHTS protocol for MultiTox-Fluor Cytotoxicity assay
[Step] [Parameter] [Value] [Description]
1. Reagent; 5 uL; 2500 lymphoblastoid cells/well
2. Time; 5 hr; 37 C incubation
4. Controls; 23 nL; Tetraoctylammonium bromide 6.4pM to 92 uM
5. Time; 16 hr; 37 C incubation
6. Reagent; 5 uL; MuliTox-Fluor Assay reagent
7. Time; 60 min; Room Temperature
8. Detection; dead-cell fluorescence (Ex/Em=485/520); EnVision plate reader
Keywords: cytotoxicity, lymphoblastoid cell line, fluorescence, NTPHTS, NTPHTS_NCGC, NIEHS, EPA, DSSTox, MLSMR, MLSCN, NIH Roadmap, qHTS, NCGC
Potency means the concentration at half of the fitted maximal effect.

| SMILES | cytotoxicity (dead cells) [%] | Potency |
| --- | --- | --- |
| O=C(O)C1C(C(=O)O)C2(Cl)C(Cl)=C(Cl)C1(Cl)C2(Cl)Cl (centres undefined) | -9.88 | – |
| C#CCO | -2.43 | – |
| C=CC(=O)OCC(CO)(COC(=O)C=C)COC(=O)C=C | – | 7.94 µM (active) |
| CCCCCCCCn1sccc1=O | – | 7.94 µM (active) |
| c1ccc2cc3c(cc2c1)-c1cccc2cccc-3c12 | -14.3 | – |
| O=[N+]([O-])c1cc(C(F)(F)F)cc([N+](=O)[O-])c1Cl | -25 | – |
| O=C(CCl)c1ccccc1 | – | 31.6 µM (active) |
| Oc1c(Br)c(Br)c(Br)c(Br)c1Br | -1.34 | – |
| Nc1ccccc1C(=O)OCCc1ccccc1 | -1.72 | – |
| N#CC(Cl)Cl | 3.83 | – |
| ClC1=C(Cl)C2(Cl)C3C(Cl)C(Cl)CC3C1(Cl)C2(Cl)Cl (centres undefined) | – | 50.1 µM (active) |
| CN(C)c1ccc(N=O)cc1 | – | 3.98 µM (active) |
| FC(F)(F)c1ccc(Cl)cc1 | -10.7 | – |
| N#CSCSC#N | – | 25.1 µM (active) |
| O=Nc1ccc(Nc2ccccc2)cc1 | – | 5.01 µM (active) |
| C[C@@H]1CC[C@@]2(OC1)O[C@H]1[C@@H](O)[C@H]3[C@@H]4CC[C@H]5C[C@@H](O[C@@H]6O[C@H](CO)[C@H](O[C@@H]7O[C@H](CO)[C@@H](O)[C@H](O[C@@H]8OC[C@@H](O)[C@H](O)[C@H]8O)[C@H]7O[C@@H]7O[C@H](CO)[C@@H](O)[C@H](O[C@@H]8O[C@H](CO)[C@@H](O)[C@H](O)[C@H]8O)[C@H]7O)[C@H](O)[C@H]6O)[C@H](O)C[C@]5(C)[C@H]4CC[C@]3(C)[C@H]1[C@@H]2C | – | 10 µM (active) |
| C(=NC1CCCCC1)=NC1CCCCC1 | 14.6 | – |
| COP(=O)(OC)O/C(=C\Cl)c1cc(Cl)c(Cl)cc1Cl | 1.58 | – |
| CC(C)CC(C)Nc1ccc(Nc2ccccc2)cc1 (centres undefined) | – | 50.1 µM (active) |
| CC/C(=C(\c1ccccc1)c1ccc(OCCN(C)C)cc1)c1ccc(O)cc1 | – | 50.1 µM (active) |
| O=C1C2(Cl)C3(Cl)C4(Cl)C(Cl)(Cl)C5(Cl)C3(Cl)C1(Cl)C5(Cl)C24Cl (centres undefined) | – | 31.6 µM (active) and 39.8 µM (active) |
| OC(c1ccc(Cl)cc1)(c1ccc(Cl)cc1)C(Cl)(Cl)Cl | 1.68 | – |
| c1cc(OCC2CO2)cc(OCC2CO2)c1 (centres undefined) | – | 39.8 µM (active) |
| O=[N+]([O-])C(Br)Br | 7.97 | – |
